Source: the supplement of paper PMC11732987, “Enantioselective OTUD7B fragment discovery through chemoproteomics screening and high-throughput optimisation” (Communications Chemistry, 2025)

What was measured:
Assay in all cases: log2 ratio of Biotin-Ahx-Ub-VS probe labelling (fragment/DMSO); higher = less target engagement (more negative = stronger competition), active = hit call of the paper (q ≤ 0.05, log2 ratio ≤ -1)
Settings in all cases: compound concentration: 200 uM; treatment time: 3 h
OTUD6B = target: T1, OTUD6B (UniProt Q8N6M0)
T1 sequence (whole entry): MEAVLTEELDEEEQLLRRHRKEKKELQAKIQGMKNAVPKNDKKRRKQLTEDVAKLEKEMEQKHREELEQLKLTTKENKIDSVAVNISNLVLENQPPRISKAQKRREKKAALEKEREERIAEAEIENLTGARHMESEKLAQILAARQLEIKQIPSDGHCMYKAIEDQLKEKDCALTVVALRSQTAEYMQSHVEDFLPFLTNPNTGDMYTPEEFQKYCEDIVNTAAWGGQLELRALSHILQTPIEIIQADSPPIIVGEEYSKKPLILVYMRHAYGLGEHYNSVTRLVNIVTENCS
In short: (§1)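 Each value is an average log2 ratio of fragment to vehicle, tested by unpaired t-test. The underlying Spectronaut label-free quantities were global-median-normalised, and only proteins with ≥2 unique peptides were included. Triplicate HEK293T lysate samples (495 µg) were exposed to fragment at 200 µM or vehicle for 3 h, then to Biotin-Ahx-Ub-VS at 0.5 µM final for 1 h, before NeutrAvidin enrichment of labelled DUBs, LysC and trypsin digestion, and diaPASEF LC-MS/MS.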

OTUD7B = target: T2, OTUD7B (UniProt Q6GQQ9)
T2 sequence (whole entry): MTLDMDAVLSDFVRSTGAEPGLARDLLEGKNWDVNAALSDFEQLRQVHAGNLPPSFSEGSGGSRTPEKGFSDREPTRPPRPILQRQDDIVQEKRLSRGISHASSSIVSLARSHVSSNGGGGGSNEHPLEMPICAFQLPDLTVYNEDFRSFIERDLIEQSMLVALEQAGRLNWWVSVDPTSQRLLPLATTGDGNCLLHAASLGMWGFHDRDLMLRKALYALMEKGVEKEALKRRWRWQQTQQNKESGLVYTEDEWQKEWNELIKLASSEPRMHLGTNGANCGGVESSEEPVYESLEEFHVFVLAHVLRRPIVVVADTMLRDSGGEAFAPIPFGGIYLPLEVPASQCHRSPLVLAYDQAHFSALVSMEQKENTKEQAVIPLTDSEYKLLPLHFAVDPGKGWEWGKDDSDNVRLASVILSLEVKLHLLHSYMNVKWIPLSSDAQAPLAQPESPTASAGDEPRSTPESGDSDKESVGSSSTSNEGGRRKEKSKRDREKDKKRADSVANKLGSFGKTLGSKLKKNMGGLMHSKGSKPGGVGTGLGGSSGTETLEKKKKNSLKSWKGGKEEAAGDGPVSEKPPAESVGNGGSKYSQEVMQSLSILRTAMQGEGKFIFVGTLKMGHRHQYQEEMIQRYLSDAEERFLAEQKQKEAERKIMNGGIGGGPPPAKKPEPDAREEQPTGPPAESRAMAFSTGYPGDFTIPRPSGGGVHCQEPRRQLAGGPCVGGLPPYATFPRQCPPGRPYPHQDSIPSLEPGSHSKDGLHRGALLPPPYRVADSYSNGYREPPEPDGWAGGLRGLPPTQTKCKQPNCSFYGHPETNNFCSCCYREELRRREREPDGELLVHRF
In short: as §1

PRPF8 = PRPF8 (UniProt Q6P2Q9)
In short: as §1

PSMD7 = target: T3, PSMD7 (UniProt P51665)
T3 sequence (whole entry): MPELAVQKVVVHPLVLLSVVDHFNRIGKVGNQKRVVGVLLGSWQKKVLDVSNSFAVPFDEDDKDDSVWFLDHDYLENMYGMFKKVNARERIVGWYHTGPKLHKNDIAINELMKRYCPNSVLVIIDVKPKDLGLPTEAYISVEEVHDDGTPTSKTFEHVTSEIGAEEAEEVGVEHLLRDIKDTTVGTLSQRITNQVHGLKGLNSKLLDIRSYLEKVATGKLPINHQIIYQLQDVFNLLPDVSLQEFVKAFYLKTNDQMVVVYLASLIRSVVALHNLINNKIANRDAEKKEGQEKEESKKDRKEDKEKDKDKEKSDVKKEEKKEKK
In short: as §1

UCHL1 = UCHL1 (UniProt P09936)
Chain of UCHL1 (P09936 whole entry, looked up): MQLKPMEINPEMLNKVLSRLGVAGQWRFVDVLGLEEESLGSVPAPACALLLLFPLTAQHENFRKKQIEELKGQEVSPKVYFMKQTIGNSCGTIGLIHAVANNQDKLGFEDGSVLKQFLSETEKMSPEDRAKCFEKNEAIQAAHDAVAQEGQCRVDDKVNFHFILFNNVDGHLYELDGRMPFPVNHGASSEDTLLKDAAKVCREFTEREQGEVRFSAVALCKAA
In short: as §1

UCHL3 = target: T4, UCHL3 (UniProt P15374)
T4 sequence (whole entry): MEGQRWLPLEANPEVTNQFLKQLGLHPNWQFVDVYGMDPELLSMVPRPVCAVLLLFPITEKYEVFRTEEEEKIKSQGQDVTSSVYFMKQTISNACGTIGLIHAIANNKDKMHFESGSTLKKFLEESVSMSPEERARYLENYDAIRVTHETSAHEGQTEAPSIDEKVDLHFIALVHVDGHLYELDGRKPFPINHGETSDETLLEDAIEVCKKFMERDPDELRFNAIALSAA
In short: as §1

UCHL5 = target: T5, UCHL5 (UniProt Q9Y5K5)
T5 sequence (whole entry): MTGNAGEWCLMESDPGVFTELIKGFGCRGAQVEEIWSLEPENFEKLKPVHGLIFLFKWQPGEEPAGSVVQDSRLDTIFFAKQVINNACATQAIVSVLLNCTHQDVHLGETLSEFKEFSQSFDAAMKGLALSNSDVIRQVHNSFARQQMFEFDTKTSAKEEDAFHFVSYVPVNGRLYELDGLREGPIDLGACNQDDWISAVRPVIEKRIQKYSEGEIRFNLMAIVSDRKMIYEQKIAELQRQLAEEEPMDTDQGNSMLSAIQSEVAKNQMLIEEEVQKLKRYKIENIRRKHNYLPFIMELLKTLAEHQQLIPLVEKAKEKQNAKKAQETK
In short: as §1

USP10 = USP10 (UniProt Q14694)
Chain of USP10 (Q14694 whole entry): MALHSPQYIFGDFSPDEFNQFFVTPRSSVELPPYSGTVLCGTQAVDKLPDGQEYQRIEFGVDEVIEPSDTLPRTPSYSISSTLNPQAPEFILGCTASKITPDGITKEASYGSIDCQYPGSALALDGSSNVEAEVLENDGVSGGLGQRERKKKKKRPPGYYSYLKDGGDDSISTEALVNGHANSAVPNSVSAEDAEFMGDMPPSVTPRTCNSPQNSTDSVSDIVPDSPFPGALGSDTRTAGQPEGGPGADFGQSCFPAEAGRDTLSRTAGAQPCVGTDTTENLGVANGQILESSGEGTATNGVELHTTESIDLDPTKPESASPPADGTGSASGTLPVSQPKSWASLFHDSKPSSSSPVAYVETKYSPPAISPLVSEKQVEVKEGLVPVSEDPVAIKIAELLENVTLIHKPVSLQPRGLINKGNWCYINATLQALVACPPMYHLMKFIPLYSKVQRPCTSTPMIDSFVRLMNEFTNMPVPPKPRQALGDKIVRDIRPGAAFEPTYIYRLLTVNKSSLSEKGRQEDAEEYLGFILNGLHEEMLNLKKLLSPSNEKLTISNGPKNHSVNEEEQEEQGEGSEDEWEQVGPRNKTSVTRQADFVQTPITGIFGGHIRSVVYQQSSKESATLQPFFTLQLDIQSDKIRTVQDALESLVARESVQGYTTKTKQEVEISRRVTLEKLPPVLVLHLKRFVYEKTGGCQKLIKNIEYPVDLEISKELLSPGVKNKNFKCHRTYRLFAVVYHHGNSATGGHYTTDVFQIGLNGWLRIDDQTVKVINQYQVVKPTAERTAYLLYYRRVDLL
In short: as §1

USP15 = target: T6, USP15 (UniProt Q9Y4E8)
T6 sequence (whole entry): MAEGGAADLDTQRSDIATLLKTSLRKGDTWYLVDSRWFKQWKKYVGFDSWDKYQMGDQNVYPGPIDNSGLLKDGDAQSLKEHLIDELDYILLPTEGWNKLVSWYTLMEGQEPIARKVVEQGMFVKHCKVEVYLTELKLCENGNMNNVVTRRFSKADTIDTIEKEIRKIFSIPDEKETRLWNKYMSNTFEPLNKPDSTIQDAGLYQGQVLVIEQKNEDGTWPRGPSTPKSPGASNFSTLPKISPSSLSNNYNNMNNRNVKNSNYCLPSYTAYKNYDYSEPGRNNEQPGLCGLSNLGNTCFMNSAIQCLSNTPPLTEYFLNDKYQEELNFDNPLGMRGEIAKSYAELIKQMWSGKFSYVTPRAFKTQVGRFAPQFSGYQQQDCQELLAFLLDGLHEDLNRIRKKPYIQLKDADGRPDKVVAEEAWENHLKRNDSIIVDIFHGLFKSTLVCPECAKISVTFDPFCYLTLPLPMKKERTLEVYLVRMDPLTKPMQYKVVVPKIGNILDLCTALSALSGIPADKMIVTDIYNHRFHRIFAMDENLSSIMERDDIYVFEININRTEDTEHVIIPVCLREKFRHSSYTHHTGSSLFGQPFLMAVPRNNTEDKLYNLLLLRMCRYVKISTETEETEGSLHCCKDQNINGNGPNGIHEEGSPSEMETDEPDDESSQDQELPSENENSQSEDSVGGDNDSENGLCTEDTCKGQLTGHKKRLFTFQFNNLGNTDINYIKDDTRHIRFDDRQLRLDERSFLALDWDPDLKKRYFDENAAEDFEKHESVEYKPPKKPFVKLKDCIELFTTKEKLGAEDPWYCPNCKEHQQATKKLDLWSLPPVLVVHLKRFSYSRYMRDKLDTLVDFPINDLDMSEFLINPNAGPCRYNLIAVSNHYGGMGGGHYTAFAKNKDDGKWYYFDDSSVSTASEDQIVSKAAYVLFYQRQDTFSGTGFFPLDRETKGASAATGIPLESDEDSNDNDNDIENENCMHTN
In short: as §1

USP16 = USP16 (UniProt Q9Y5T5)
Chain of USP16 (Q9Y5T5 whole entry, looked up): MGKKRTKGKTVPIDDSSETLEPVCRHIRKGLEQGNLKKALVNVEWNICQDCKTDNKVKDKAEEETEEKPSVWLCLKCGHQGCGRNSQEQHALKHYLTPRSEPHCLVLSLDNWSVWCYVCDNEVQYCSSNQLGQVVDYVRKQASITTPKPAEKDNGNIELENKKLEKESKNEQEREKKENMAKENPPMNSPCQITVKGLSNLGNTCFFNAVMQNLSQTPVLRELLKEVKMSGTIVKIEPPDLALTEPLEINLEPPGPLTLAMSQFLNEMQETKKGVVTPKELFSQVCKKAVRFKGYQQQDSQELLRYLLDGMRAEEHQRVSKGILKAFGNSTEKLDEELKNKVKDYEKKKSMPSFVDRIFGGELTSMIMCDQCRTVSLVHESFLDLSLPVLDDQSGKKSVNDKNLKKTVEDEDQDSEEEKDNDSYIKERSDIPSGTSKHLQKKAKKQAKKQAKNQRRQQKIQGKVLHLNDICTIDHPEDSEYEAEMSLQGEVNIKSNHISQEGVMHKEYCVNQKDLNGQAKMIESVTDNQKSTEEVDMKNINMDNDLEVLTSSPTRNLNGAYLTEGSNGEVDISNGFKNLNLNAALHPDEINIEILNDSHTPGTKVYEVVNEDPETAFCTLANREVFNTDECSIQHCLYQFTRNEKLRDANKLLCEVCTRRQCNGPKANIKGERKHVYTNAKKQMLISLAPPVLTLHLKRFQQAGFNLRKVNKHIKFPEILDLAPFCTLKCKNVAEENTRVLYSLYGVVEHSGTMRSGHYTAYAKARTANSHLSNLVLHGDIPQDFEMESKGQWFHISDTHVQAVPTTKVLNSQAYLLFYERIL
In short: as §1

Measured: log2 ratio of Biotin-Ahx-Ub-VS probe labelling

CCN(Cc1ccc(C#N)cc1F)C(=O)CCl
active: UCHL1 -1.35
inactive: OTUD6B -0.409 | OTUD7B -0.641 | PRPF8 0.0668 | PSMD7 -0.234 | UCHL3 0.0414 | UCHL5 -0.5 | USP10 -0.11 | USP15 -0.275 | USP16 0.17
